# Experimental data reported in PubChem BioAssay (Tox21).
# Values without a mark were called inactive. Calls follow the shape of the dose curve; as a rule, active = well fitted cell-killing curve with a large enough effect in the repeat runs; inconclusive = weak or mixed curves, or effect the other way; inactive = flat fitted curve, though single readings scatter.
# Experiment: qHTS assay to identify small molecule HDAC inhibitors - cell viability counter screen (AID 1259365); also: nearly all actives have a fitted effect of over 50% in size
# Settings: HCT-116 viability, CellTiter-Glo ATP luminescence, 2 h; series mostly up to 92.4 µM; activity change, negative = cytotoxicity: at the top concentration
# Excerpt: U.S. Tox21 Program National Center for Advancing Translational Sciences [NCATS] NIH Chemical Genomics Center [NCGC] U.S. Environmental Protection Agency [EPA] National Institutes of Environmental Health Sciences [NIEHS] National Toxicology Program [NTP] U.S. Food and Drug Administration [FDA] Tox21 Assay Overview: Histone deacetylases (HDACs) are a group of epigenetic enzymes that regulate gene expression by histone deacetylation. HDACs are capable of introducing epigenetic modifications and such aberrations contribute to the onset and progression of several human diseases, thus making HDACs a popular therapeutic target. For identifying endogenous class I/II HDAC inhibitors a homogenous, luminogenic HDAC I/II cell based assay was used to measure the relative activity of class I and II HDACs from cells. Wild type HCT-116 cells were used to screen Tox21 compound libraries for identifying class I/II HDAC inhibitors.
# Tox21 Assay Protocol Summary: HCT-116 cells were dispensed at 1,500 per well in 5uL of culture medium into white solid bottom 1536-well plates (Greiner Bio-One, Monroe, NC) using a Multidrop Combi (Thermo Scientific, Waltham, MA) dispenser. The assay plates were incubated at 37 C and 5% CO2 for an overnight, and then 23nL of compounds dissolved in DMSO and positive control were transferred using a Pintool station (Wako, San Diego, CA). The assay plates were incubated at 37C and 5% CO2 for 2hr. After compound treatment, 4uL of CellTiter-Glo reagent (Promega Corporation, Madison, WI) was added to each well of the assay plates using Flying Reagent Dispenser (FRD, Aurora Discovery, San Diego, CA) and incubated the assay plates at room temperature for 30min. The luminescence signal was quantified using a ViewLux plate reader (Perkin Elmer, Shelton, CT).
# % is scaled to controls: 0 for no effect and ±100 for the full control effect.
row,SMILES,"activity change, negative = cytotoxicity"
1,O=C(NCCCN1CCOCC1)c1ccc(Cl)cc1,-2.06% [at 42.5 µM]
2,CCC1(C)CC(=O)NC1=O (stereo not given),0.433% [at 42.5 µM]
3,O=C(CCCN1CCC(O)(c2ccc(Br)cc2)CC1)c1ccc(F)cc1,-0.507% [at 42.5 µM]
4,CC(C)CCCCCOC(=O)CCCCC(=O)OCCCCCC(C)C,2.12%
5,Fc1ccccc1[C@@H](F)COC1CCC(Nc2ncnc3[nH]ncc23)CC1 (stereo not given in full),7.8%
6,[O]=[Bi],-2.43% [at 8.39 µM]
7,C/C=C/C=C/CCCCCCCO,4.19%
8,CC1CC(=O)NN=C1c1ccc(NCC(C)(C)NCC(O)COc2cc(Cl)ccc2C#N)cc1 (stereo not given),-0.19% [at 42.5 µM]
9,COC(=O)c1cc(Cl)ccc1NS(=O)(=O)C(F)(F)F,-0.261% [at 42.5 µM]
10,CC(N)CN (stereo not given),-2.67%
11,CO[C@H]1C=CO[C@@]2(C)Oc3c(C)c(O)c4c(O)c(c5c(c4c3C2=O)=NC2(CCN(CC(C)C)CC2)N=5)NC(=O)/C(C)=C\C=C/[C@H](C)[C@H](O)[C@@H](C)[C@@H](O)[C@@H](C)[C@H](OC(C)=O)[C@@H]1C,-13.5%
12,C[N+](C)(C)CCOC(N)=O,-0.331% [at 42.5 µM]
13,O=C(O)c1ccc(CO)o1,1.87%
14,O=C(/C=C/c1ccccc1)OCCCc1ccccc1,-5.54%
15,OCCSc1ccccc1,-2.14%
16,COC(=O)CC(=O)C(C)(C)C,0.274%
17,Cc1occc1C(=O)Nc1ccc(C(=O)N2CCC(F)(F)/C(=C\C(=O)N3CCC(N4CCCCC4)CC3)c3ccccc32)cc1,4.48% [at 42.5 µM]
18,O=Cc1c(Cl)cccc1Cl,2.8%
19,CCOC(=O)N1CCC(n2c(=O)[nH]c3cc(Cl)ccc32)CC1,-3.06% [at 42.5 µM]
20,O=[N+]([O-])c1cccc(S(=O)(=O)NCCNS(=O)(=O)c2cccc([N+](=O)[O-])c2)c1,-0.625% [at 42.5 µM]

row,SMILES,"activity change, negative = cytotoxicity"
1,COC(=O)c1cc(S(N)(=O)=O)ccc1OC,1.67% [at 42.5 µM]
2,Cc1ccc(/C=N/n2c(-c3ccccc3)csc2=S)cc1,-9.85% [at 42.5 µM]
3,CN1CCN(c2c(F)cc3c(=O)c(C(=O)O)cn4c3c2OCN4C)CC1,-3.29% [at 19 µM]
4,C[C@]12CCC(=O)C=C1C=C[C@@H]1[C@@H]2CC[C@@]2(C)[C@H]1CC[C@@]21CCC(=O)O1,-3.15% [at 42.5 µM]
5,CC(C)CCCC(=O)O,2.39%
6,CNC(=O)N(c1ccccc1)c1ccccc1,2.29%
7,Cc1cc(OI)c(C(C)C)cc1-c1cc(C(C)C)c(OI)cc1C,-7.33% [at 42.5 µM]
8,O=C(c1ccc(O)cc1)c1ccc(Cl)cc1,0.399%
9,CN(C)C(=O)Nc1ccc(Oc2ccc(Cl)cc2)cc1,4.8%
10,Nc1nccs1,3.18%
11,CC(C)(C)CC(C)(C)c1ccc(OCCO)cc1,-4.94%
12,COCCOC,9.13%
13,CCOCCn1c(C2CCN(CCc3ccc(C(C)(C)C(=O)O)cc3)CC2)nc2ccccc21,-2.37% [at 42.5 µM]
14,O=C(C(=O)c1ccccc1)c1ccccc1,-4.47%
15,CC(CCc1ccc2c(c1)OCO2)NN (stereo not given),-0.431% [at 42.5 µM]
16,O=C(O)c1snc(Cl)c1Cl,2.47%
17,CC(=O)Oc1ccc(C(=C2CCCCC2)c2ccc(OC(C)=O)cc2)cc1,-0.946% [at 42.5 µM]
18,CCc1cccc(N(C)C(N)=Nc2cccc3ccccc23)c1,-7.72% [at 42.5 µM]
19,CC(C)C(=O)O,-1.33%
20,CC1=C(C=O)C(C)(C)CCC1,3.55%
